# Measurements from the supplement of paper PMC8728848.
# About 410 targets per protein were measured; listed, in parts, are those with the strongest signals and a random draw of the rest.
# B1: PFL (Pseudomonas fluorescens) (protein)
# chain: MSKYAVANQWGGSSAPWHPGGTWVLGARDNQNVVAIEIKSGDGGKSFTGTMTYAGEGPIGFKAQRTGQNQYNVENQWGGNDAPWHPGGKWVIGGRDNQNVIALSVTSSDGGKNLSGTNTYANEGPIGFRGQIE
# Key:
# Assay in all cases: glycan array binding signal (z-score within array); higher = stronger binding
# Settings in all cases: glycan notation: IUPAC condensed, linker removed
# [1] = target: Fuc(a1-2)Gal(b1-3)GalNAc(b1-3)Gal(a1-4)Gal(b1-4)Glc
# Outline: (§1)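 Glycan array data came from 3228 arrays in the Consortium for Functional Glycomics database, and only arrays with an available protein sequence were kept. Glycan names were put into IUPAC-condensed notation, and columns mapping to the same glycan were averaged. The binding signal is a within-array Z-score, averaged across arrays of one protein sequence run at different concentrations or buffers and across linkers. A negative Z-score can be read as non-binding.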
# [2] = target: Fuc(a1-2)Gal(b1-3)GlcNAc(b1-3)[Gal(b1-4)GlcNAc(b1-6)]Gal(b1-4)Glc
# Outline: as §1
# [3] = target: Fuc(a1-2)Gal(b1-3)[Fuc(a1-4)]GlcNAc(b1-3)[Fuc(a1-3)[Gal(b1-4)]GlcNAc(b1-6)]Gal(b1-4)Glc
# Outline: as §1
# [4] = target: Fuc(a1-2)[Gal(a1-3)]Gal(b1-3)GlcNAc(b1-2)Man(a1-3)[Fuc(a1-2)[Gal(a1-3)]Gal(b1-3)GlcNAc(b1-2)Man(a1-6)]Man(b1-4)GlcNAc(b1-4)[Fuc(a1-6)]GlcNAc
# Outline: as §1
# [5] = target: Fuc(a1-2)[Gal(a1-3)]Gal(b1-4)GlcNAc(b1-2)Man(a1-3)[Fuc(a1-2)[Gal(a1-3)]Gal(b1-4)GlcNAc(b1-2)Man(a1-6)]Man(b1-4)GlcNAc(b1-4)GlcNAc
# Outline: as §1
# [6] = target: Fuc(a1-2)[GalNAc(a1-3)]Gal(b1-3)GlcNAc(b1-2)Man(a1-3)[Fuc(a1-2)[GalNAc(a1-3)]Gal(b1-3)GlcNAc(b1-2)Man(a1-6)]Man(b1-4)GlcNAc(b1-4)[Fuc(a1-6)]GlcNAc
# Outline: as §1
# [7] = target: Fuc(a1-2)[GalNAc(a1-3)]Gal(b1-4)Glc
# Outline: as §1
# [8] = target: Fuc(a1-2)[GalNAc(a1-3)]Gal(b1-4)GlcNAc(b1-3)[Fuc(a1-2)[GalNAc(a1-3)]Gal(b1-4)GlcNAc(b1-6)]GalNAc
# Outline: as §1
# [9] = target: Fuc(a1-2)[GalNAc(a1-3)]Gal(b1-4)[Fuc(a1-3)]GlcNAc
# Outline: as §1
# Fuc(a1-3)GlcNAc = target: Fuc(a1-3)GlcNAc
# Outline: as §1
# [10] = target: Fuc(a1-3)[GalNAc(b1-4)]GlcNAc
# Outline: as §1
# Fuc(a1-4)GlcNAc = target: Fuc(a1-4)GlcNAc
# Outline: as §1
# [11] = target: Gal(a1-3)Gal(b1-3)[Fuc(a1-4)]GlcNAc(b1-2)Man(a1-3)[Gal(a1-3)Gal(b1-3)[Fuc(a1-4)]GlcNAc(b1-2)Man(a1-6)]Man(b1-4)GlcNAc(b1-4)GlcNAc
# Outline: as §1
# [12] = target: Gal(b1-3)[Fuc(a1-4)]GlcNAc(b1-2)Man(a1-3)[Gal(b1-3)[Fuc(a1-4)]GlcNAc(b1-2)Man(a1-6)]Man(b1-4)GlcNAc(b1-4)[Fuc(a1-6)]GlcNAc
# Outline: as §1
# [13] = target: Gal(b1-4)GlcNAc(b1-2)[Gal(b1-4)GlcNAc(b1-4)]Man(a1-3)[Gal(b1-4)GlcNAc(b1-2)[Gal(b1-4)GlcNAc(b1-6)]Man(a1-6)]Man(b1-4)GlcNAc(b1-4)GlcNAc
# Outline: as §1
# [14] = target: Gal(b1-4)GlcNAc(b1-2)[Gal(b1-4)GlcNAc(b1-4)]Man(a1-3)[GlcNAc(b1-4)][Gal(b1-4)GlcNAc(b1-2)Man(a1-6)]Man(b1-4)GlcNAc(b1-4)GlcNAc
# Outline: as §1
# [15] = target: Gal(b1-4)GlcNAc(b1-3)Gal(b1-3)GalNAc
# Outline: as §1
# [16] = target: Gal(b1-4)GlcNAc(b1-6)[Gal(b1-3)]GalNAc
# Outline: as §1
# [17] = target: Gal(b1-4)GlcNAc(b1-6)[Gal(b1-4)GlcNAc(b1-3)]GalNAc
# Outline: as §1
# Gal3S(b1-3)GalNAc = target: Gal3S(b1-3)GalNAc
# Outline: as §1
# Gal6S(b1-4)Glc6S = target: Gal6S(b1-4)Glc6S
# Outline: as §1
# [18] = target: GalNAc3S(b1-4)[Fuc(a1-3)]GlcNAc
# Outline: as §1
# Glc(a1-4)Glc = target: Glc(a1-4)Glc
# Outline: as §1
# [19] = target: GlcNAc(a1-4)Gal(b1-4)GlcNAc(b1-3)Gal(b1-4)GlcNAc
# Outline: as §1
# [20] = target: GlcNAc(b1-3)Gal(b1-4)GlcNAc(b1-2)Man(a1-3)[GlcNAc(b1-3)Gal(b1-4)GlcNAc(b1-2)Man(a1-6)]Man(b1-4)GlcNAc(b1-4)GlcNAc
# Outline: as §1
# [21] = target: GlcNAc(b1-3)Gal(b1-4)GlcNAc(b1-3)GalNAc
# Outline: as §1
# [22] = target: GlcNAc(b1-3)Gal(b1-4)GlcNAc(b1-3)[GlcNAc(b1-3)Gal(b1-4)GlcNAc(b1-3)]GalNAc
# Outline: as §1
# [23] = target: GlcNAc(b1-3)Gal(b1-4)GlcNAc(b1-6)[Gal(b1-3)]GalNAc
# Outline: as §1
# [24] = target: GlcNAc(b1-6)Gal(b1-4)GlcNAc
# Outline: as §1
# [25] = target: Man(a1-2)Man(a1-3)[Man(a1-2)Man(a1-6)]Man(a1-6)[Man(a1-2)Man(a1-2)Man(a1-3)]Man(b1-4)GlcNAc(b1-4)GlcNAc
# Outline: as §1
# [26] = target: Man(a1-2)Man(a1-3)[Man(a1-6)]Man(a1-6)[Man(a1-2)Man(a1-3)]Man(b1-4)GlcNAc(b1-4)GlcNAc
# Outline: as §1
# [27] = target: Man(a1-2)Man(a1-6)[Man(a1-3)]Man(a1-6)[Man(a1-2)Man(a1-2)Man(a1-3)]Man(b1-4)GlcNAc(b1-4)GlcNAc
# Outline: as §1
# [28] = target: Man(a1-3)[Man(a1-6)]Man(a1-6)[Man(a1-2)Man(a1-3)]Man(b1-4)GlcNAc(b1-4)GlcNAc
# Outline: as §1
# [29] = target: Man(a1-3)[Man(a1-6)]Man(a1-6)[Man(a1-3)]Man
# Outline: as §1
# [30] = target: Man(a1-3)[Man(a1-6)]Man(a1-6)[Man(a1-3)]Man(b1-4)GlcNAc(b1-4)GlcNAc
# Outline: as §1
# [31] = target: Neu5Ac(a2-3)Gal(b1-3)[Fuc(a1-4)]GlcNAc
# Outline: as §1
# [32] = target: Neu5Ac(a2-3)Gal(b1-4)[Fuc(a1-3)]GlcNAc(b1-3)Gal
# Outline: as §1
# [33] = target: Neu5Ac(a2-6)Gal(b1-4)GlcNAc(b1-2)Man(a1-3)[GlcNAc(b1-2)Man(a1-6)]Man(b1-4)GlcNAc(b1-4)GlcNAc
# Outline: as §1
# [34] = target: Neu5Ac(a2-6)Gal(b1-4)GlcNAc(b1-3)Gal(b1-4)GlcNAc(b1-6)[Gal(b1-3)]GalNAc
# Outline: as §1
# [35] = target: Neu5Ac(a2-6)Gal(b1-4)GlcNAc(b1-6)[Gal(b1-3)]GalNAc
# Outline: as §1
# Neu5Gc(a2-6)GalNAc = target: Neu5Gc(a2-6)GalNAc
# Outline: as §1
binder,measurement,setting,value
B1,glycan array binding signal (z-score),[1],-0.111
same,glycan array binding signal (z-score),[2],-0.11
same,glycan array binding signal (z-score),[3],-0.113
same,glycan array binding signal (z-score),[4],0.415
same,glycan array binding signal (z-score),[5],-0.073
same,glycan array binding signal (z-score),[6],0.249
same,glycan array binding signal (z-score),[7],-0.112
same,glycan array binding signal (z-score),[8],-0.103
same,glycan array binding signal (z-score),[9],-0.111
same,glycan array binding signal (z-score),Fuc(a1-3)GlcNAc,-0.12
same,glycan array binding signal (z-score),[10],-0.105
same,glycan array binding signal (z-score),Fuc(a1-4)GlcNAc,-0.116
same,glycan array binding signal (z-score),[11],0.499
same,glycan array binding signal (z-score),[12],0.665
same,glycan array binding signal (z-score),[13],0.988
same,glycan array binding signal (z-score),[14],-0.117
same,glycan array binding signal (z-score),[15],-0.116
same,glycan array binding signal (z-score),[16],-0.113
same,glycan array binding signal (z-score),[17],-0.108
same,glycan array binding signal (z-score),Gal3S(b1-3)GalNAc,-0.116
same,glycan array binding signal (z-score),Gal6S(b1-4)Glc6S,-0.107
same,glycan array binding signal (z-score),[18],-0.116
same,glycan array binding signal (z-score),Glc(a1-4)Glc,-0.116
same,glycan array binding signal (z-score),[19],-0.117
same,glycan array binding signal (z-score),[20],-0.111
same,glycan array binding signal (z-score),[21],-0.112
same,glycan array binding signal (z-score),[22],-0.11
same,glycan array binding signal (z-score),[23],-0.115
same,glycan array binding signal (z-score),[24],-0.117
same,glycan array binding signal (z-score),[25],3.46
same,glycan array binding signal (z-score),[26],9.19
same,glycan array binding signal (z-score),[27],11.7
same,glycan array binding signal (z-score),[28],13.2
same,glycan array binding signal (z-score),[29],7.17
same,glycan array binding signal (z-score),[30],10.9
same,glycan array binding signal (z-score),[31],-0.12
same,glycan array binding signal (z-score),[32],-0.117
same,glycan array binding signal (z-score),[33],0.313
same,glycan array binding signal (z-score),[34],-0.118
same,glycan array binding signal (z-score),[35],-0.117
same,glycan array binding signal (z-score),Neu5Gc(a2-6)GalNAc,-0.114
